High-throughput results from PubChem BioAssay.
Hits are enriched below; roughly 18% of the tested compounds scored in any of these assays.
VDR inh – Inhibitors of the vitamin D receptor (VDR): qHTS. VDR-SRC2-3 peptide fluorescence polarization, 2 h. AID 504847, 2011. Potency, µM, usual class: inhibitors. Vitamin D3 receptor (Homo sapiens), P11473. 0.93% of 400,000 active
Target sequence (P11473 whole entry, looked up): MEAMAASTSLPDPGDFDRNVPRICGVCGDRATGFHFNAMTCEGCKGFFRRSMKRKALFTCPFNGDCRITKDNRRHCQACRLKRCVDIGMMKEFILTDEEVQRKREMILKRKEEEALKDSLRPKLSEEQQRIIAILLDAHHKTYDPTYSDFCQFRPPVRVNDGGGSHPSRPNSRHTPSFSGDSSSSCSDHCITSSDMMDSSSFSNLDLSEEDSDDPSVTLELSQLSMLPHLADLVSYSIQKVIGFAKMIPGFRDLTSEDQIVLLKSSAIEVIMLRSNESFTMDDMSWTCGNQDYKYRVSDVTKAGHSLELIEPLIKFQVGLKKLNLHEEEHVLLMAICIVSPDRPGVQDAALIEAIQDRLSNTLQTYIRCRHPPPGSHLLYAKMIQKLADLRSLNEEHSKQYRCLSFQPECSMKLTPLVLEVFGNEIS
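Fluorescence polarization assay of small-molecule disruption of VDR binding to coregulator peptide SRC2-3. Compounds and controls pin-transferred, then read after 2 h incubation at ambient room temperature.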
KAT2A inh – qHTS Assay for Inhibitors of GCN5L2. GCN5L2 HAT assay, ThioGlo1 CoA-SH fluorescence. 0.21% of 390,000 active. AID 504327, 2011. Potency, µM (highest dose often 58.9 µM), actives largely listed as inhibitors
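Fluorescence readout, Ex340nm/Em540nm: ThioGlo1 (50uM final) reacts with free CoA thiol released as 20nM GCN5L2 acetylates H3(1-25) peptide (75uM) using acetyl-CoA (70uM). Compound and enzyme sat 15 min beforehand; 20 min room-temperature reaction.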
PLK1 PBD block – qHTS for Inhibitors of PLK1-PDB (polo-like kinase 1 - polo-box domain): Primary Screen; Serine/threonine-protein kinase PLK1 (Homo sapiens), P53350; Plk1 PBD binding of FITC phosphopeptide, fluorescence polarization; Potency, µM, actives largely listed as inhibitors; 2.8% of 360,000 active; AID 720504, 2013; further: series mostly up to about 57 µM; nearly all actives have a fitted effect of over 65% in size
TDP1 inh – qHTS Assay for Inhibitors of Tyrosyl-DNA Phosphodiesterase (TDP1); Tyrosyl-DNA phosphodiesterase 1 (Homo sapiens), Q9NUW8; recombinant TDP1, AlphaScreen DNA substrate cleavage; Potency, µM (titrated, usually from 130 µM), usual class: inhibitors; 0.28% of 350,000 active; further: nearly all actives have a fitted effect of over 40% in size
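Signal: AlphaScreen proximity between streptavidin donor and anti-FITC acceptor beads on intact substrate. Reaction: Tdp1 1 nM, substrate 15 nM final, 5 min RT after 15 min compound preincubation.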
DT40 TDP1 no CPT – qHTS for Inhibitors of human tyrosyl-DNA phosphodiesterase 1 (TDP1): qHTS in cells in absence of CPT; DT40 Tdp1-/- hTDP1 cells, no CPT, ATP luminescence, 48 h; Potency, µM (doses to about 46.2 µM), usual class: inhibitors; 15% of 420,000 active; further: nearly all actives have a fitted effect of over 55% in size
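Stably hTDP1-transfected Tdp1-null chicken DT40 cells were treated with library compounds minus camptothecin and grown for at least 48 hr at 37 °C, after which cellular ATP was quantified by luminescence.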
TDP1 cell CPT – qHTS for Inhibitors of human tyrosyl-DNA phosphodiesterase 1 (TDP1): qHTS in cells in presence of CPT | chicken DT40 Tdp1-/-;hTDP1 cells + 20 nM CPT, ATP luminescence, 48 h | Potency, µM (highest dose often 46.2 µM), hits mostly inhibitors | 12% of 420,000 active; further: nearly all actives have a fitted effect of over 55% in size
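Cell growth measured by CellTiter-Glo luminescence after a minimum 48 h, 37 C compound exposure with 20 nM CPT in Tdp1-knockout DT40 cells stably expressing hTDP1, seeded 400/well; qHTS titration format.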
Hits are given with their value; – = inactive; ? = inconclusive; · = no result shown; [ ] = remark or other dose. The call rests on the fitted dose curve; in most records, active means well fitted curve in the direction sought with a large enough effect; inconclusive means small, poorly fitted or top-dose-only effect, or another doubt; inactive means no such curve, though single readings can be large; an effect the other way counts as inactive or inconclusive.

SMILES	VDR inh	KAT2A inh	PLK1 PBD block	TDP1 inh	DT40 TDP1 no CPT	TDP1 cell CPT
Cc1ccc([C@H]2C[C@H](O)[C@@H](n3cc(C4CC4)nn3)CN2C(=O)C2CCCCC2)cc1	·	·	–	·	–	–
CCCCCc1cc(=O)oc2c(C(CCN3CCCC(C)C3)c3ccc(N(C)C)cc3)c(OC)cc(OC)c12 (centres undefined)	–	–	–	–	23µM	?
COc1ccc(Cl)c(Cn2c(NCc3ccco3)nc3c2c(=O)n(C)c(=O)n3C)c1	–	–	–	–	3.66µM	4.61µM
COc1ccc([N+](=O)[O-])cc1NC(=O)Nc1ccc(OC)c(OC)c1	–	–	–	–	?	?
COc1ccc(-c2noc(CN(C(=O)COc3cc(C)c(Br)c(C)c3)C(C)C)n2)cc1	–	–	·	–	23.1µM	18.4µM
CCc1ccc(NC(=O)CSc2nc(-c3ccccc3)c(C#N)c(=O)[nH]2)cc1	–	?	·	–	–	–
CCC(C)(C)n1nnnc1C(c1cc2ccc(OC)cc2[nH]c1=O)N1CCc2ccccc2C1 (centres undefined)	–	–	?	–	?	?
Cc1ccc(-c2noc(CN(C(=O)C(c3ccccc3)c3ccccc3)C(C)C)n2)cc1	–	–	–	–	14.6µM	18.4µM
COc1ccccc1N1CCN(Cc2cc(COC(C)C)c3cccnc3c2O)CC1	–	–	·	–	4.6µM	4.6µM
Cc1cc(C)c2c(CN3CCCCC3)cc(=O)oc2c1	–	–	–	·	–	–
CCCN(CCC)C(=O)CC(c1ccc(F)cc1)c1ccco1 (centres undefined)	?	–	?	–	21µM	?
Cc1nnc(NC(=O)CCn2c(=O)oc3ccccc32)s1	–	–	–	–	–	–
COc1ccc2oc(=O)cc(CN3CCN(C(=O)c4ccccc4F)CC3)c2c1	–	–	·	–	?	?
CCN(CC)S(=O)(=O)c1ccc2oc(C(=O)NCc3ccc(C)cc3)c(C)c2c1	–	–	?	–	?	?
O=C(Cn1c2c(sc1=O)C1c3ccccc3OCC1CS2)Nc1ccc(Cl)c(Cl)c1 (centres undefined)	?	–	–	–	16µM	9.2µM
COc1ccccc1-c1ccnc(-n2ncc(C(=O)NCc3cccc(C)n3)c2C)n1	·	·	·	·	–	–[9.04 µM]
COc1ccc(S(=O)(=O)Nc2ccc(-c3cn4c(C)csc4n3)cc2)cc1	–	–	·	–	–	–
COCCCn1cc(CN(C)C2CN(Cc3cn(CCCOC)nn3)S(=O)(=O)C2)nn1 (centres undefined)	·	·	–	·	–	–
CCN1/C(=C/c2ccc3cc(C)ccc3[n+]2CC)Sc2ccccc21	–	–	–	–	0.058µM	0.0651µM
COCCNc1nc2cc(-c3ccccc3)sc2c(=O)n1C	·	·	–	·	?	?
Cc1ccc(Cn2c(O)c(N=O)c3ccccc32)cc1	–	–	–	–	–	–
COc1ccc(NC(=O)C2(C)Cc3c(-c4ccc(N(C)C)cc4)ccnc3O2)cn1 (centres undefined)	·	·	–	·	9.2µM	23µM
COc1ccc(NC(=O)Cn2c(=O)oc3cc(S(=O)(=O)NCc4ccccc4)ccc32)c(OC)c1	–	–	·	–	6.5µM	8.2µM
Cc1ccc(C(CNS(=O)(=O)c2cc(F)ccc2F)N2CCN(C)CC2)cc1 (centres undefined)	–	–	–	·	?	?
CCc1nc2ccc(C(=O)NCCCN3CCCC3=O)cn2c1N(CC)Cc1cccc(Br)c1	·	·	–	·	?	21µM
O=C(c1ccc(NS(=O)(=O)c2ccc(Cl)cc2)cc1)N1CCOCC1	–	–	–	·	–	–
CC(=O)c1nn(-c2cccc(Br)c2)cc1C(=O)c1ccc(Br)cc1	–	·	–	–	12µM	13µM
Cc1ccccc1C1C(C#N)=C2N=C(N)c3c(sc4c3CCCCC4)N2C2=C1C(=O)CC(C)(C)C2 (centres undefined)	–	–	–	–	?	18.4µM
O=C(Nc1nnc([C@@H]2C[C@H](O)[C@@H](CO)O2)s1)c1ccc(Oc2ccccc2)cc1	·	·	–	·	–	–
CCOC(=O)c1ccc(N2C(=O)c3n[nH]c(C)c3C2c2ccc(OC)cc2)cc1 (centres undefined)	–	–	–	–	?	–
